Compounds without any hit were thinned out: in the full panel of roughly 83,000, 20% have a hit.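 Compound tested at a single concentration for 48 hours in 96-well plates; a percent growth value below 10 was scored as active.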 Values without a mark were called inactive. Active and inactive are the calls of the source.
Columns and labels:
Experiment in all cases: NCI-60 one-dose screen, 48 h (100 = growth as untreated, 0 = no growth, -100 = all killed)
Conditions in all cases: 10 µM unless noted
NCI-H23 lung = tested on: NCI-H23 lung
NCI-H226 lung = tested on: NCI-H226 lung
NCI-H322M lung = tested on: NCI-H322M lung
HOP-62 NSCLC = tested on: HOP-62 NSCLC
NCI-H460 lung = tested on: NCI-H460 lung
HOP-92 NSCLC = tested on: HOP-92 NSCLC
NCI-H522 lung = tested on: NCI-H522 lung
A549/ATCC NSCLC = tested on: A549/ATCC NSCLC
786-0 renal = tested on: 786-0 renal
COLO 205 colon = tested on: COLO 205 colon
DU-145 prostate = tested on: DU-145 prostate
K-562 leukemia = tested on: K-562 leukemia
MALME-3M melanoma = tested on: MALME-3M melanoma
MDA-MB-231 breast = tested on: MDA-MB-231 breast
RXF 393 renal = tested on: RXF 393 renal
SF-268 CNS = tested on: SF-268 CNS
SF-295 CNS = tested on: SF-295 CNS
SF-539 CNS = tested on: SF-539 CNS
UACC-257 melanoma = tested on: UACC-257 melanoma
M14 melanoma = tested on: M14 melanoma

SMILES	growth (NCI-H23 lung)	growth (NCI-H226 lung)	growth (NCI-H322M lung)	growth (HOP-62 NSCLC)	growth (NCI-H460 lung)	growth (HOP-92 NSCLC)	growth (NCI-H522 lung)	growth (A549/ATCC NSCLC)	growth (786-0 renal)	growth (COLO 205 colon)	growth (DU-145 prostate)	growth (K-562 leukemia)	growth (MALME-3M melanoma)	growth (MDA-MB-231 breast)	growth (RXF 393 renal)	growth (SF-268 CNS)	growth (SF-295 CNS)	growth (SF-539 CNS)	growth (UACC-257 melanoma)	growth (M14 melanoma)
CNc1nc2c(s1)C(c1cc(F)ccc1F)CC(=O)N2 (stereo unspecified)	85.9%	84.8%	92.2%	69.1%	82.3%	85.5%	51.3%	87%	83.9%	83.7%	76.3%	18.5%	70.2%	69.6%	75.5%	79.3%	87.4%	53.8%	86.7%	47.3%
COc1cccc(Cc2nn3cc(-c4ccccc4)nc3s2)c1	97.4%	110%	91.8%	95.2%	105%	84.8%	70.3%	94.4%	52%	106%	94.4%	27.7%	96.2%	78.9%	117%	89.2%	103%	102%	89.7%	84.1%
C=C1C(=O)O[C@H]2[C@H]1CC/C(COC(=O)C(C)c1ccc(CC(C)C)cc1)=C\CC[C@@]1(C)O[C@@H]21 (stereo partly specified)	25.8%	83.6%	97.9%	84.7%	37.9%	-26.8% (active)	-63.8% (active)	75.1%	-93.4% (active)	-10.1% (active)	47.2%	-4.97% (active)	-25.6% (active)	-58% (active)	-50.1% (active)	33.8%	83.1%	22.1%	47.9%	16.1%
O=C(COc1ccc(/C=C2\Cc3ccc(Cl)cc3C2=O)cc1)Nc1nc2ccccc2s1	95.5%	101%	134%	98.2%	103%	97%	96.7%	99.5%	103%	116%	115%	86.4%	132%	96%	88.4%	112%	108%	98.9%	105%	103%
Cc1ccc(C(=O)NN2C(=O)CSC2c2ccc(Cl)cc2)cn1 (stereo unspecified)	84.1%	82.4%	119%	82.2%	101%	71.1%	84.3%	100%	107%	105%	125%	89.8%	140%	88.8%	95.2%	101%	66.9%	101%	110%	97.8%
COc1nc2ccccc2cc1-c1nc2c(cnn2-c2ccccc2)c(=O)[nH]1	46.2%	73.3%	82.1%	44.2%	24.4%	64.6%	21.6%	50.2%	61.9%	32.6%	61%	16.7%	75.6%	58.3%	67.1%	53.6%	43.8%	28.9%	55.5%	23.9%
COc1ccc2c(c1)c(-c1nn3cc(-c4cccs4)nc3s1)cn2C	82.5%	78.9%	55.8%	85.6%	68.7%	44.7%	63%	81.1%	97.5%	64.5%	89.7%	51%	72.1%	54.1%	96.3%	80.3%	66.9%	81.3%	105%	71.6%
OC(c1ccccc1)C(NC(Cc1ccccc1)c1ccccc1)c1ccccc1 (stereo unspecified)	81.8%	82.1%	93.2%	88%	91.7%	65.3%	67.1%	73.3%	81.4%	101%	98.7%	82.5%	91.9%	78.7%	102%	86.8%	93.1%	96.7%	91.6%	91.8%
COc1ccc(-c2csc(NC(=O)N3CCN(c4cc5c(cc4F)c(=O)c(C(=O)O)cn5C4CC4)CC3)n2)cc1	-2.88% (active)	18.8%	7.07% (active)	20%	4.13% (active)	-25.6% (active)	-13.9% (active)	3.2% (active)	20.7%	9.52% (active)	10.6%	11.7%	-11.4% (active)		34.4%	20%	-4.61% (active)	20.6%	-17.6% (active)	9.8% (active)
O=C(O)c1cn(C2CC2)c2cc(N3CCN(C(=O)Nc4nc(-c5ccc(Cl)cc5)cs4)CC3)c(F)cc2c1=O	8.09% (active)	19.7%	4.8% (active)	20.5%	8.14% (active)	-22.2% (active)	-6.18% (active)	6.96% (active)	22.6%	6.21% (active)	11.4%	8.49% (active)	-20.2% (active)		41.6%	20.6%	-3.25% (active)	14.7%	-12.5% (active)	18.2%
Cc1nc2ccccc2c(/C=C/c2ccccc2)c1C(=O)/C=C/c1ccc(C(F)(F)F)cc1	-33.6% (active)	-42.2% (active)	2.79% (active)	-21.9% (active)	-71.6% (active)	-64.8% (active)	-1.91% (active)	75.3%	-76.4% (active)	-25.7% (active)	-88.7% (active)	1.82% (active)	-61.4% (active)	-43.7% (active)	-81.7% (active)	-6.77% (active)	-74.2% (active)	-84.9% (active)	-21.9% (active)	-31.3% (active)
CCCCC[C@H](O)C/C=C1/C(=O)C=C[C@@H]1C/C=C\CCCC(=O)OC	67.9%	70.4%	79.7%	34%	46.8%	108%	30.4%	72%	44%	62.8%	53.2%	5.84% (active)	107%		70.8%	34.9%	82.2%	91.3%	74.5%	13.6%
COc1ccc(-c2nc(NCCO)[nH]c(=O)c2C#N)cc1	95.1%	99.9%	95.8%	86.3%	112%	98.5%	88.5%	98.5%	101%	101%	101%	97.1%	101%		117%	99.2%	97.1%	104%	112%	99.9%
CCOC(=O)c1c(C)oc2ncnc(N3CCN(C(=O)COc4ccc(C(C)(C)C)cc4)CC3)c12	72.5%	66.5%	88.8%	90.8%	91.4%	62.9%	77.9%	86%	99.1%	76.9%	87.5%	53.5%	70.2%	80.5%	92.1%	91%	79.9%	96.1%	78.4%	74.5%
COc1cc(/C=N/NC(=O)c2ccc(C)nc2)cc(OC)c1OC	102%	85.1%	90.5%	105%	103%	90.5%	91.7%	90.9%	34%	108%	114%	52.2%	97.3%	107%	90%	104%	97.4%	97.6%	74.3%	108%
Cc1ccc(-c2nc(N3CCN(CC(=O)Nc4ccc(Cl)cc4)CC3)c3ccccc3n2)cc1	94%	92.9%	91.1%	103%	98.4%	114%	83.6%	77.4%	92.1%	102%	88.7%	72.9%	101%	80.1%	74.9%	83.9%	95.6%	99.6%	104%	99.1%
